This is a sample that favours compounds with a hit; in the whole collection about 4% have one here.
RAD52 anneal inh: RAD52 DNA annealing inhibitors, primary screen, biochemical, FRET, single point, set 2. DNA repair protein RAD52 homolog (Homo sapiens), P43351. recombinant RAD52 DNA annealing, FRET fluorescence. 360,000 compounds, 0.46% hits. AID 651710, 2012. inhibition, % at 18.7 µM;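 active means every replicate showing at least 50% inhibition; inconclusive means mean inhibition at least 50% but not in every replicate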
ERAP1 inh: human ERAP1 aminopeptidase inhibitors, primary screen, biochemical, single point, plate reader | recombinant ERAP1, Leu-AMC fluorescence, 60 min | inhibition, % at 10.7 µM | 340,000 compounds, 0.15% hits | Endoplasmic reticulum aminopeptidase 1 (Homo sapiens), Q9NZ08;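 active means mean replicate inhibition of at least 30%, or all replicates individually reaching that 30% level; inactive means mean below 30% and not every replicate reaching it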
DENV2 CPE rescue: inhibitors of DENV2 cytopathic effect, primary screen, cell-based, plate reader, single concentration | 350,000 compounds, 1.7% hits | DENV2-infected cells, cytopathic effect rescue | CPE inhibition, % at 9.99 µM; in the data active means CPE inhibition above about 20%, passing the limit was not always enough; inconclusive means no clear call, values can overlap the other calls; tested in BHK-21 cells
MLL AF4-AF9 inh: inhibitors of AF4 peptide binding to AF9, primary screen, biochemical, AlphaScreen, biotin-AF4 peptide, FLAG-AF9, single point | inhibition, % at 10 µM | Protein AF-9 (Homo sapiens), P42568 | 350,000 compounds, 0.47% hits;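 active means every replicate reaching a set inhibition limit, whatever the replicate mean, cut at about 25% in these data; inconclusive means mean inhibition reaches that limit but some replicates miss it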
Target sequence (P42568 whole entry, looked up): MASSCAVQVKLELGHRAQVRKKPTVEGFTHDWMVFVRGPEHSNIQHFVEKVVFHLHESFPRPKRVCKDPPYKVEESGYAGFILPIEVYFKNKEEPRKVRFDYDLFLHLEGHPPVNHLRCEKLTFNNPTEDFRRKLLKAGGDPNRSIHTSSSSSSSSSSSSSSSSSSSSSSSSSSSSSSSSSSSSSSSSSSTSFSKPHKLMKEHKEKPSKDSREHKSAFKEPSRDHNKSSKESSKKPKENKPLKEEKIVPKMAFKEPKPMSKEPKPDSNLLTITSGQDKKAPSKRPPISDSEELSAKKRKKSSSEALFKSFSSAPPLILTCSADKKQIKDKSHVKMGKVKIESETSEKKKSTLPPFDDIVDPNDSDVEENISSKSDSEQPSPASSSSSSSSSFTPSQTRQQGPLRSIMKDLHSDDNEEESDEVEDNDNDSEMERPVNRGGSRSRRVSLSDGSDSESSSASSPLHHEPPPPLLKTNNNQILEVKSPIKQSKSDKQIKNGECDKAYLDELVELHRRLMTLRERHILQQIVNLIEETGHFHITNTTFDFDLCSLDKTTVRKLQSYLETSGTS
FGF22 binding: binders of human FGF22 protein, primary screen, FGF22 synaptogenesis inhibitor project, biophysical, thermal shift, single point. activity (Tm shift, normalised), % at 9.99 µM. recombinant FGF22 thermal shift, SYPRO orange fluorescence; percent of sucrose octasulfate shift, DMSO zero. Fibroblast growth factor 22 (Homo sapiens), Q9HCT0. 340,000 compounds, 1.5% hits;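 active means mean Tm shift, scaled 0 neutral to 100 positive control, at about 1.3% or above, every replicate too, limit read from the data; inconclusive means no clear call, values can overlap the other calls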
Large screens that a line does not name were inactive; ! = not active in a repeat.

O=C(C[C@H]1CC[C@H]2[C@@H](COC[C@@H](O)CN2CC2CCCCC2)O1)NCC1CC1	DENV2 CPE rescue 27
CN1C(=O)c2cc(NC(=O)C3CCCC3)ccc2OC[C@@H]2O[C@H](CC(=O)NCCc3ccncc3)CC[C@@H]21	none (no result: FGF22 binding)
O=C(Nc1ccc2c(c1)OCO2)N1C[C@@H]2N[C@H](C1)C2c1ccc(C=Cc2ccccc2)cc1 (stereo partly drawn)	RAD52 anneal inh 79, MLL AF4-AF9 inh 56! (no result: FGF22 binding)
CCN(CC)CCCCN1c2ccccc2Sc2ccccc21	MLL AF4-AF9 inh 25.4
Cc1ccc(-c2ccc3c(c2)O[C@H](CN(C)C)[C@H](C)CN([C@@H](C)CO)S3(=O)=O)cc1	none
CO[C@H]1CN(C)C(=O)c2ccc(NS(=O)(=O)C3CCCCC3)cc2OC[C@H](C)NC[C@@H]1C	none
COc1ccccc1NC(=O)N1CCCCN2[C@H](CO)[C@H](c3ccc(-c4ccccc4)cc3)[C@H]2C1	RAD52 anneal inh 51.7
CS(=O)(=O)N1CC2(C1)[C@H](c1ccccc1)[C@H](CO)N2CC1CC1	none
Cc1cc(OC(=O)c2cc(Cl)ccc2Cl)c([N+](=O)[O-])c(=O)[nH]1	none
O=C(Nc1ccc2c(c1)OCCO2)c1oc2ccccc2c1NC(=O)C1CC1	FGF22 binding 43
N#Cc1ccc(-c2ccc([C@H]3[C@H]4CN(C(=O)Nc5ccc(F)cc5)CCCCN4[C@H]3CO)cc2)cc1	DENV2 CPE rescue 24
Cc1cc(OCC(=O)OCC(=O)Nc2cc(S(=O)(=O)N3CCOCC3)ccc2Cl)ccc1Cl	none
COc1cccc(C2c3c(C)nn(-c4ccc([N+](=O)[O-])cc4)c3N=C3C(=O)Nc4ccccc4N32)c1 (stereo not drawn)	FGF22 binding 43
O=C(Nc1cccc(F)c1)N1C[C@@H]2N[C@H](C1)C2c1ccc(-c2cccnc2)cc1 (stereo partly drawn)	none (no result: FGF22 binding)
CCc1ccc(NC(=O)C(C)OC(=O)Cn2[nH]c(=O)c3ccccc3c2=O)cc1 (stereo not drawn)	DENV2 CPE rescue 60
O=C(Nc1ccc(F)cc1)N1CCCCN2[C@H](C1)[C@H](c1ccc(C3=CCCCC3)cc1)[C@@H]2CO	none
Cc1ccccc1CSc1nnc(-c2ccncc2)o1	none
O=C(NCc1ccccc1F)C1CC(=O)N(Cc2ccco2)C1 (stereo not drawn)	FGF22 binding 43.7
CCOc1ccc2[nH]c(C)c(CN3CCOCC3)c(=O)c2c1	none
CC(=O)OC1CC(c2cc(C(C)(C)C)c(O)c(C(C)(C)C)c2)=NO1 (stereo not drawn)	none
COc1ccccc1NC(=O)N[C@@H]1CC[C@H](CCNS(=O)(=O)c2ccccc2)O[C@@H]1CO	none
CCC(=O)N1C[C@H](C)[C@@H](OC)CN(C)C(=O)c2cc(NC(=O)NC3CCCC3)ccc2OC[C@@H]1C	none
O=C(c1cccc(F)c1)N1CC(=O)N2[C@H](CO)[C@H](c3ccc(-c4ccccc4F)cc3)[C@H]2C1	none
Fc1ccc(C2CCNCC2COc2ccc3c(c2)OCO3)cc1 (stereo not drawn)	MLL AF4-AF9 inh 32
COc1ccc(-c2cn(CCCOCc3ccccc3)nn2)cc1	none
Nc1ccc(S(N)(=O)=O)cc1N	none
CN1c2ccc(-c3cccc(F)c3)cc2[C@@H]2[C@@H](CCN2C(=O)Cc2cccnc2)[C@H]1CO	none
O=C(C[C@@H]1CC[C@@H]2[C@H](COC[C@H](O)CN2Cc2cc(F)cc(F)c2)O1)NCc1cccc(F)c1	DENV2 CPE rescue 22
CCCN(C)C[C@@H]1OCCCC[C@H](C)Oc2ccc(N(C)C)cc2C(=O)N([C@H](C)CO)C[C@@H]1C	DENV2 CPE rescue 69
CO[C@H]1CN(C)C(=O)c2ccc(NC(=O)C3CCC3)cc2OC[C@@H](C)N(Cc2ccncc2)C[C@H]1C	none
Cc1noc(C)c1NC(=O)Nc1ccc2c(c1)C(=O)N([C@@H](C)CO)C[C@H](C)[C@@H](CN(C)C(=O)NC(C)C)O2	none
CS/C(=N\S(=O)(=O)c1cccs1)Nc1ccc(F)c(Cl)c1	FGF22 binding 1.3
COc1ccc(NC(=O)N(C)C[C@@H]2Oc3ccc(NC(=O)Cc4ccccc4)cc3C(=O)N([C@@H](C)CO)C[C@@H]2C)cc1	none
COc1cc(CNc2ccc3[nH]c(=O)[nH]c3c2)cc(Br)c1OCc1ccc(F)cc1	none
COc1ccc(N2CCN(C(=O)CSc3ccc(C)cc3)CC2)cc1	FGF22 binding 43.6
Cc1cccc(-n2nc(CC#N)c(C#N)c2N)c1	FGF22 binding 44
N/C(Cc1nc(-c2ccc(Br)cc2)cs1)=N\O	FGF22 binding 43
CCCC#Cc1ccc([C@H]2[C@@H](CO)N3CCCCN(CC4CC4)C[C@H]23)cc1	RAD52 anneal inh 52.9
CCCC#Cc1ccc2c(c1)O[C@@H](CN(C)CC1CCOCC1)[C@@H](C)CN([C@@H](C)CO)S2(=O)=O	none
C[C@H]1CN([C@@H](C)CO)S(=O)(=O)c2ccc(-c3ccncc3)cc2O[C@@H]1CN(C)C(=O)c1ccc2c(c1)OCO2	DENV2 CPE rescue 26.2
O=C(N/N=C/c1cccc(C(F)(F)F)c1)c1ccc(O)cc1	none
COc1ccccc1N1CCN(/N=C/c2cccc(OC)c2O)CC1	none
O=c1cc(CSc2nnc(-c3ccccc3)o2)c2ccccc2[nH]1	DENV2 CPE rescue 76.4
CC(C)NC(=O)N(C)C[C@@H]1Oc2cc(C#Cc3ccccn3)ccc2S(=O)(=O)N([C@H](C)CO)C[C@H]1C	DENV2 CPE rescue 22.3
O=C(N/N=C/c1cccc2nccnc12)c1ccncc1	none
O=C(C[C@@H]1CC[C@@H]2[C@H](COC[C@@H](O)CN2Cc2ccccc2)O1)NCc1ccccc1Cl	DENV2 CPE rescue 33
CN1c2ccc(-c3ccccc3F)cc2[C@H]2[C@H](CCN2S(=O)(=O)c2ccc(F)cc2)[C@H]1CO	DENV2 CPE rescue 65 (no result: ERAP1 inh, MLL AF4-AF9 inh)
CCCCCCCCN1C(=O)[C@H](CC(=O)NCCC(C)C)C[C@@]2(C(=O)OCC)CCCC=C12	DENV2 CPE rescue 20
COC(=O)c1ccc(N2CCc3ccccc32)c([N+](=O)[O-])c1	MLL AF4-AF9 inh 33
CNC[C@@H]1OCCCC[C@@H](C)Oc2ccc(NC(=O)c3ccncc3)cc2C(=O)N([C@H](C)CO)C[C@H]1C	none
CCN(c1ccccc1)S(=O)(=O)c1ccc(C(=O)N2CCN(c3ccccc3F)CC2)cc1	DENV2 CPE rescue 52.7
COc1ccccc1NC(=O)N1CCCCN2[C@H](CO)[C@H](c3ccc(-c4ccc(C)cc4)cc3)[C@@H]2C1	none
Nc1cc(-c2ccc(Cl)cc2)nn1-c1ccccc1	none
CC(C)NC(=O)N(C)C[C@H]1OCCCC[C@H](C)Oc2ccc(NC(=O)Nc3ccc(F)cc3)cc2C(=O)N([C@@H](C)CO)C[C@H]1C	DENV2 CPE rescue 56

Compound activity: PubChem, Broad Institute
